PubChem BioAssay (NCATS)
Results filed as inconclusive are left out. Calls of active or inactive are those of the source. Unless noted, calls come from the whole dose curve; as a rule, active = well fitted curve in either direction with a large enough effect (not every such curve was filed as active); inconclusive = small, poorly fitted or top-dose-only effect, or another doubt; inactive = flat fitted curve, though single readings scatter.

Experiments:
[1] = target: Lysosomal acid glucosylceramidase (Homo sapiens) (UniProt P04062); assay: Glucocerebrosidase-p2 (AID 348; in the data active = potency below about 10 µM; note: potency is the fitted concentration of half-maximal effect); settings: purified GBA, blue fluorogenic substrate, 40 min
Method in brief: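 Normal human glucocerebrosidase (0.2 nM) with blue fluorogenic substrate (80 uM final) in citrate/phosphate pH 5.9 with 10mM sodium taurocholate, 0.01% tween-20; 40 min RT, NaOH/glycine stop; fluorescence Ex 365/Em 440; AC50 from a titration from 0.6 nM upwards.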

[2] = AP1 Signaling Pathway (AID 357); settings: ME-180 AP-1-bla reporter, EGF-induced, beta-lactamase ratio, 5 h; at 7.69 µM (top of the series) unless noted;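 note: ME-180 reporter cells stimulated with EGF at its EC50 level; % is set by controls: 0 for no effect and ±100 for the full control effect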
Method in brief: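 In this screen, ME-180 cells in Opti-MEM with 0.5% dialyzed FBS received EC50 EGF and compound titrations for 5 h. AP-1 reporter beta-lactamase was detected via CCF4 ratio, giving AC50 for positive and negative modulators.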

[3] = NFAT Signaling Pathway (AID 444); settings: Jurkat NFAT-bla M1, carbachol, beta-lactamase ratio, 5 h; at 7.69 µM (top of the series) unless noted;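 note: carbachol stimulus at about its EC50 of 1 µM final; % is set by controls: 0 for no effect and ±100 for the full control effect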
Method in brief: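 Jurkat cells with NFAT-driven β-lactamase reporter and co-expressed M1 receptor, stimulated with carbachol (final 1 uM, ~EC50), compound titration, 5 h at 37 °C. CCF4 loaded 1 h at RT; 460/530 nm ratio gave %activity and AC50.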

[4] = Stat Signaling Pathway (AID 446); settings: ME-180 (cervical carcinoma) SIE beta-lactamase reporter, IL-6 stimulated, 5 h; at 7.69 µM (top of the series) unless noted;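 note: ME-180 cervical cancer cells given 40 pM IL-6 alongside compound; SIE-controlled beta-lactamase reporter measured as 460/530 nm FRET emission ratio; % is set by controls: 0 for no effect and ±100 for the full control effect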
Method in brief: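 FRET read-out (405 nm excitation, 460/530 nm emission) of a beta-lactamase reporter under a STAT-inducible element in ME-180 cervical carcinoma cells. Cells with compound receive 40 pM IL-6 for 5 h. Values are normalised to AC90 stimulation and AC90 JAK-inhibitor controls.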

[5] = target: Glucocorticoid receptor (Homo sapiens) (UniProt P04150); assay: GR-GFP Redistribution (AID 450;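 active = compounds whose dose series gives a full or clear partial fitted curve of increased nuclear translocation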; note: potency is the fitted concentration of half-maximal effect); settings: U2OS GR-GFP nuclear translocation, laser cytometry, 2 h
[6] = target: Glucocorticoid receptor (Homo sapiens) (UniProt P04150); assay: GR-EFC Redistribution (AID 451; calls by dose curve; note: potency is the fitted concentration of half-maximal effect); settings: CHO-K1 GR-EFC translocation, beta-gal luminescence, 2 h
Method in brief: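 CHO-K1 cells expressing nuclear EA and GR-ED fragments of b-gal; compounds titrated up to 46 uM final, 2 h at 37 C. GR nuclear translocation read as complemented b-gal luminescence after 1 h RT detection.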

[7] = target: Mitogen-activated protein kinase 10 (Mus musculus) (UniProt Q61831); assay: JNK3 AlphaScreen Assay (AID 530); settings: JNK3 lysate, c-Jun phosphorylation; series mostly up to 11.4 µM;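 note: kinase came from lysate of stimulated human HepG2 cells; signal reports phosphorylation of biotinylated GST-cJun 1-79 at Ser73 with 10 µM ATP; % is set by controls: 0 for no effect and ±100 for the full control effect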
Method in brief: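 HepG2 lysate (IL-1b/TNFa pre-activated) + biotin-GST-cJun 1-79 + anti-pSer73 cJun; cpd titration, 15 min RT; ATP 10 uM start; Tris pH 7.6, MgCl2, DTT, vanadate; beads in EDTA buffer; AlphaScreen.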

[8] = target: 3',5'-cyclic-AMP phosphodiesterase 4B (Homo sapiens) (UniProt Q07343); assay: qHTS Assay for Inhibitors of PDE-IV (AID 607; active = well fitted activation curve with a large enough effect in the main read-out, with a control signal flat, not every such curve was filed as active; note: % of control where 0% means no effect); settings: HEK293 ACTOne CNG channel cells, membrane potential fluorescence; series mostly up to 22.9 µM
Method in brief: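 Cell-based read-out of cAMP via a modified cyclic nucleotide-gated channel and membrane potential dye (535/590 nm) in HEK293 cells expressing PDE4 endogenously. Compounds tested up to 22.9 uM final; 100 uM RO 20-1724 reference.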

Sequence of Glucocorticoid receptor (Homo sapiens) (P04150 whole entry, looked up, the tested form may be a part): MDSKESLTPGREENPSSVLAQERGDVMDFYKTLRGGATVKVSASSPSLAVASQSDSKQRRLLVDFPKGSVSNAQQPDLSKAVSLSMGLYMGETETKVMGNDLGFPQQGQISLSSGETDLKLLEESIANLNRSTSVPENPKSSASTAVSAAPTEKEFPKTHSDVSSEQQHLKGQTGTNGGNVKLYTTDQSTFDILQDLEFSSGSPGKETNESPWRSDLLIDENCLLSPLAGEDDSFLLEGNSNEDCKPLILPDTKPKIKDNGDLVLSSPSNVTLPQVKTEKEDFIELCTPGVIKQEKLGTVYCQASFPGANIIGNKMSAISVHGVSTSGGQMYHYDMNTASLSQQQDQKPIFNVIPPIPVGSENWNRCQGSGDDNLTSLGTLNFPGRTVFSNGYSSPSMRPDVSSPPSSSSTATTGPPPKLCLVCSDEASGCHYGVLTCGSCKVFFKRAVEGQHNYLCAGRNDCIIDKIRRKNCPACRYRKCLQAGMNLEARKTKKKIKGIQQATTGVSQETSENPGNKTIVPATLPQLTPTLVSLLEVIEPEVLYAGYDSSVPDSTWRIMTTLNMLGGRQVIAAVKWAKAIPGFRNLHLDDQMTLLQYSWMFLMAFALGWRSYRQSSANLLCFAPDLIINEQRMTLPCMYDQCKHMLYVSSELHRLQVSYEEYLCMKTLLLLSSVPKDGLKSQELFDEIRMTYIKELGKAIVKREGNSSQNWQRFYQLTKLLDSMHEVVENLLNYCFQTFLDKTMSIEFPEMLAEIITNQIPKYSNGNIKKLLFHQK
Sequence of 3',5'-cyclic-AMP phosphodiesterase 4B (Homo sapiens) (Q07343 whole entry, looked up): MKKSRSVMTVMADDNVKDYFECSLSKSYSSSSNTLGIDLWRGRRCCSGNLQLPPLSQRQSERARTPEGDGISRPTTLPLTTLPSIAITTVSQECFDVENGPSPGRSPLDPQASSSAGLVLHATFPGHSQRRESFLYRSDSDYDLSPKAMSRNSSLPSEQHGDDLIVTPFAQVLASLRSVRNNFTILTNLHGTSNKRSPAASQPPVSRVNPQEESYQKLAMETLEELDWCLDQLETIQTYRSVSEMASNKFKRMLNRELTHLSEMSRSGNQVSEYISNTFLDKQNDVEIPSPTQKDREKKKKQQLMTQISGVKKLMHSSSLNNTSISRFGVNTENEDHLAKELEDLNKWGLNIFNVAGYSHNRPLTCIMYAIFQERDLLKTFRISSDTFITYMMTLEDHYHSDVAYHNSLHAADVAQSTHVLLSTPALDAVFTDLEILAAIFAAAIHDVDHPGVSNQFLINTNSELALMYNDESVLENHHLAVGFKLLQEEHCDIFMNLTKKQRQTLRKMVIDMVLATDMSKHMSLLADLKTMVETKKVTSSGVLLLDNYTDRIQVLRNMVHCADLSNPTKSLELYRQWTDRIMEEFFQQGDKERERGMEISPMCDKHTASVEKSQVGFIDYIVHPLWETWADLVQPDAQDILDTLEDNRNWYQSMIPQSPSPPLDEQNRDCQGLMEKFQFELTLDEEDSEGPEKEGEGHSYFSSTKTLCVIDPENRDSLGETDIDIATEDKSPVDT
Sequence of Lysosomal acid glucosylceramidase (Homo sapiens) (P04062 whole entry, looked up): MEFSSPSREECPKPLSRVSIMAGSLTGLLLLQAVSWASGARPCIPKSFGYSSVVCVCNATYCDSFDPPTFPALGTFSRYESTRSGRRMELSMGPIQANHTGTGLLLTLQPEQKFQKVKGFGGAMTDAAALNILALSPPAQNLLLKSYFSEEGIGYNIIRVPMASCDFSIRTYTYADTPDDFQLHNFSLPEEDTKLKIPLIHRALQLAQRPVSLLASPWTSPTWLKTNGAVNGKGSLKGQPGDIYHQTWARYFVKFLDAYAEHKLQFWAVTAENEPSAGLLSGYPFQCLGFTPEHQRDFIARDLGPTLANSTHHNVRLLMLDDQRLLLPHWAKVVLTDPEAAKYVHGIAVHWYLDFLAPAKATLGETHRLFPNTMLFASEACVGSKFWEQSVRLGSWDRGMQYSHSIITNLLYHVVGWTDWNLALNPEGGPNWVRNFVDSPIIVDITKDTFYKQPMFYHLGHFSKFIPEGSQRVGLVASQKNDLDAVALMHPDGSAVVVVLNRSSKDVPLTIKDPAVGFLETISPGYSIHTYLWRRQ

O=C(O)CCNCC(=O)O
inactive: Potency [1] > 11.4 µM | activity change, negative = inhibition [2] 2.01% | activity change, negative = inhibition [3] 0.769% | activity, negative = inhibition [4] -2.35% | Potency [5] > 46 µM | Potency [6] > 9.22 µM | Potency [7] | Potency [8]

COC(=O)[C@@H]1C(O)[C@@H](C(=O)OC)[C@H](C)N(C)[C@@H]1C (stereo partly specified)
inactive: Potency [1] > 11.4 µM | activity change, negative = inhibition [2] 3.71% | activity change, negative = inhibition [3] 14.1% | activity, negative = inhibition [4] -1.12% | Potency [5] > 46 µM | Potency [6] > 9.22 µM | Potency [7] | Potency [8]

O=C(O)CCN1C(=S)CSC1=S
inactive: Potency [1] > 11.4 µM | activity change, negative = inhibition [2] -2.79% | activity change, negative = inhibition [3] 8.02% | activity, negative = inhibition [4] 10.1% | Potency [5] > 46 µM | Potency [6] > 9.22 µM | Potency [7] | Potency [8]

O=C1OC(c2ccc(O)c(-c3ccccc3)c2)(c2ccc(O)c(-c3ccccc3)c2)c2c(Cl)c(Cl)c(Cl)c(Cl)c21
inactive: Potency [1] > 11.4 µM | activity change, negative = inhibition [2] 10.7% | activity change, negative = inhibition [3] 19.3% | activity, negative = inhibition [4] 5.56% | Potency [5] > 46 µM | Potency [6] > 9.22 µM | Potency [7] | Potency [8]

O=C(NC1(C(=O)O)CCCC1)c1ccccc1
inactive: Potency [1] > 11.4 µM | activity change, negative = inhibition [2] -4.54% | activity change, negative = inhibition [3] 12% | activity, negative = inhibition [4] 6.79% | Potency [5] > 46 µM | Potency [6] > 9.22 µM | Potency [7] | Potency [8]

c1ccc(-c2ccc(-c3ccc(C4=NCCN4)cc3)o2)cc1
inactive: Potency [1] > 11.4 µM | activity change, negative = inhibition [2] 8.2% | activity change, negative = inhibition [3] 9.65% | activity, negative = inhibition [4] 25.4% | Potency [5] > 46 µM | Potency [6] > 9.22 µM | Potency [7] | Potency [8]

CC(CCN)(CCN)[N+](=O)[O-]
inactive: Potency [1] > 11.4 µM | activity change, negative = inhibition [2] 10.4% | activity change, negative = inhibition [3] 9.23% | activity, negative = inhibition [4] 5.23% | Potency [5] > 46 µM | Potency [6] > 9.22 µM | Potency [7] | Potency [8]

O=C(O)c1cccc(C[C@H](Br)C(=O)O)c1
inactive: Potency [1] > 11.4 µM | activity change, negative = inhibition [2] 3.81% | activity change, negative = inhibition [3] 14.3% | activity, negative = inhibition [4] 9.47% | Potency [5] > 46 µM | Potency [6] > 9.22 µM | Potency [7] | Potency [8]

CCN(CC(=O)O)CC(=O)O
inactive: Potency [1] > 11.4 µM | activity change, negative = inhibition [2] -0.0102% | activity change, negative = inhibition [3] 0.338% | activity, negative = inhibition [4] 13.7% | Potency [5] > 46 µM | Potency [6] > 9.22 µM | Potency [7] | Potency [8]

CSCC[C@@H](C(=O)O)N(C)C
inactive: Potency [1] > 11.4 µM | activity change, negative = inhibition [2] 3.21% | activity change, negative = inhibition [3] 7.85% | activity, negative = inhibition [4] 2.15% | Potency [5] > 46 µM | Potency [6] > 9.22 µM | Potency [7] | Potency [8]

CNS(=O)(=O)c1ccccc1C(=N)c1ccccc1
inactive: Potency [1] > 11.4 µM | activity change, negative = inhibition [2] -4.6% | activity change, negative = inhibition [3] 1.97% | activity, negative = inhibition [4] 0.878% | Potency [5] > 46 µM | Potency [6] > 9.22 µM | Potency [7] | Potency [8]

NC1=N[C@H](c2ccc(Cl)cc2)N(c2ccc(S(=O)(=O)Nc3ncccn3)cc2)C(N)=N1
inactive: Potency [1] > 11.4 µM | activity change, negative = inhibition [2] -10.6% | activity change, negative = inhibition [3] -0.0424% | activity, negative = inhibition [4] -0.946% | Potency [5] > 46 µM | Potency [6] > 9.22 µM | Potency [7] | Potency [8]

C[C@H](OP(=O)(O)O)[C@H](N)C(=O)O
inactive: Potency [1] > 11.4 µM | activity change, negative = inhibition [2] 0.907% | activity change, negative = inhibition [3] 13.7% | activity, negative = inhibition [4] -1.55% | Potency [5] > 46 µM | Potency [6] > 9.22 µM | Potency [7] | Potency [8]

Cc1cc2cc3c(=O)[nH]c(=O)[nH]c3nc2cc1C
inactive: Potency [1] > 11.4 µM | activity change, negative = inhibition [2] -6.37% | activity change, negative = inhibition [3] 11.7% | activity, negative = inhibition [4] -6.9% | Potency [5] > 46 µM | Potency [6] > 9.22 µM | Potency [7] | Potency [8]

O=C(O)[C@@H]1CCCN1Cc1cc2ccccc2c2ccccc12
inactive: Potency [1] > 11.4 µM | activity change, negative = inhibition [2] 21.6% | activity change, negative = inhibition [3] 17.3% | activity, negative = inhibition [4] 2.3% | Potency [5] > 46 µM | Potency [6] > 9.22 µM | Potency [7] | Potency [8]

OC[C@@H](O)[C@@H](O)[C@@H](O)[C@@H](O)c1nc2ccc(Cl)cc2[nH]1
inactive: Potency [1] > 11.4 µM | activity change, negative = inhibition [2] 4.42% | activity change, negative = inhibition [3] 10.1% | activity, negative = inhibition [4] -0.802% | Potency [5] > 46 µM | Potency [6] > 9.22 µM | Potency [7] | Potency [8]

CCOc1ccc(N=NS(=O)(=O)O)cc1
inactive: Potency [1] > 11.4 µM | activity change, negative = inhibition [2] 8.26% | activity change, negative = inhibition [3] -0.735% | activity, negative = inhibition [4] 8.88% | Potency [5] > 46 µM | Potency [6] > 9.22 µM | Potency [7] | Potency [8]
